Laboratory results published in PubChem BioAssay (NCATS).
Records with an inconclusive call do not appear. A call without a number means that no potency is given here. Activity calls are given as the source filed them. Unless noted, the call rests on the fitted dose curve; in most records, active means well fitted curve in the direction sought with a large enough effect; inconclusive means small, poorly fitted or top-dose-only effect, or another doubt; inactive means no such curve, though single readings can be large; an effect the other way counts as inactive or inconclusive.

Key:
[1] = qHTS of pediatric cancer cell lines to identify multiple opportunities for drug repurposing: Primary screen for NB1643 cells (AID 1347099); further: nearly all actives have a fitted effect of over 50% in size
Summary of the method: (§1)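 Following a 5-hour attachment period, cells at 500-1,000/well received compounds and were cultured for 48 hours. CellTiter-Glo was added and luminescence read to estimate viable, metabolically active cells.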

[2] = qHTS of pediatric cancer cell lines to identify multiple opportunities for drug repurposing: Primary screen for OHS-50 cells (AID 1347103); details: OHS-50 osteosarcoma viability, CellTiter-Glo luminescence, 48 h; further: potency means the concentration at half of the fitted maximal effect; nearly all actives have a fitted effect of over 40% in size
Description: Drug repurposing or repositioning has been offered as a strategy for drug development in oncology programs. This approach has special potential for childhood cancers and other rare or orphan diseases, where the expected return on new drug development has been a disincentive to pharmaceuticals.
In this project we exploit the poly-pharmacology of drugs to discover new indications via phenotypic screening of a panel of 19 well-characterized cell lines derived from solid tumors seen in children and adolescents. The goal is to identify approved drugs with previously unrecognized anticancer properties that has the potential to reveal new mechanisms and biological processes involved in carcinogenesis or drug resistance. We employed a titration-based paradigm (quantitative high-throughput screening or qHTS), where all compounds were tested at multiple concentrations for their effect on cell viability. […] We screened the NIH Chemical Genomics Center (NCGC) Pharmaceutical Collection (NPC) and Mechanism Interrogation Plate (MIPE) small molecule collections of approved and investigational compounds against these cell lines; and measured metabolically active cells after 48 hours of compound treatment as a proxy for cell viability. […]
[1] Shen, M et al. Quantitative high-throughput phenotypic screening of pediatric cancer cell lines identifies multiple opportunities for drug repurposing. […]

[3] = qHTS of pediatric cancer cell lines to identify multiple opportunities for drug repurposing: Primary screen for RD cells (AID 1347104); details: RD rhabdomyosarcoma viability, CellTiter-Glo luminescence, 48 h; further: potency means the concentration at half of the fitted maximal effect; nearly all actives have a fitted effect of over 55% in size
Summary of the method: as §1

[4] = qHTS to identify inhibitors of the type 1 interferon - major histocompatibility complex class I in skeletal muscle: primary screen against the NCATS Pharmaceutical Collection (AID 1347407);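 further: luminescence of HiBiT knocked into endogenous HLA-B as interferon-induced MHC class I level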
Summary of the method: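 Immortalized human myoblasts (C25cl48) with HiBiT knocked into endogenous HLA-B*08:01 were stimulated with 4 ng/ml IFN-beta and treated with compounds (8-point, 1:5, top 46 uM final) for 24 h at 37 C; HiBiT lytic luminescence read.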

[5] = target: Protein phosphatase 1D (Homo sapiens) (UniProt O15297); test: RapidFire Mass Spectrometry qHTS Assay for Modulators of WT P53-Induced Phosphatase 1 (WIP1) (AID 1347424); further: series mostly up to about 63 µM
Summary of the method: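 RapidFire MS readout of dephosphorylated VEPPL-S-QETFS product, with 1 uM isotope-labelled peptide standard. Reaction: 10 nM WIP1, 2 uM phosphopeptide substrate, 5 min, room temperature, after 1 h compound preincubation; stopped with 0.5% formic acid.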

[6] = target: Protein phosphatase 1D (Homo sapiens) (UniProt O15297); test: Rhodamine-PBP qHTS Assay for Modulators of WT P53-Induced Phosphatase 1 (WIP1) (AID 1347425)
Summary of the method: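 Steps: enzyme with Rh-PBP sensor and compounds, room-temperature incubation of 1 hr, baseline read, addition of VEPPL-pS-QETFS (10 uM final), kinetic fluorescence reads at 525/598 nm. Activity equals final minus baseline signal.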

[7] = A High-Content qHTS Against Drug Library for the Identification of Small Molecules that Inhibit DYT1 Early Onset Primary Dystonia-Associated Cell Pathology (AID 1645839; calls by dose curve; further: series mostly up to about 46 µM)
Summary of the method: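 Cells were seeded and left for 24 h, then dosed with compound alongside tetracycline induction of mutant EGFP-TorsinA. They were incubated for 48 h, fixed in 4% paraformaldehyde, permeabilized and imaged for mislocalization (%pathology) and cell count.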

[8] = target: Voltage-gated inwardly rectifying potassium channel KCNH2 (Homo sapiens) (UniProt Q12809); test: qHTS Assay for Small Molecule Inhibitors of the Human hERG Channel Activity (AID 588834);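 further: top concentration of the series differs between compounds; lower thallium flux fluorescence means stronger hERG block; nearly all actives have a fitted effect of over 50% in size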
Summary of the method: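 In hERG-transduced U2OS cells, dye-loaded for 1 hr at room temperature in dark, test compounds incubated 10 min at 37 °C before thallium stimulation. AC50 values derived by Hill modelling of concentration-response.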

[9] = tested on: Zika virus NS2B-NS3 protease (unlinked); test: Optimization of GU AMC qHTS for Zika virus inhibitors: Unlinked NS2B-NS3 protease assay (AID 1347151); further: series mostly up to about 52 µM; nearly all actives have a fitted effect of over 80% in size
Summary of the method: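 Noncovalent complex of NS2B hydrophilic domain and NS3 protease domain, 25 nM final, in 10 mM Tris-HCl pH 8.0, 0.01% Tween 20. AMC fluorescence change over 15 min at room temperature was fitted to a 4-parameter Hill equation.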

Sequence of Protein phosphatase 1D (Homo sapiens) (O15297 whole entry, looked up): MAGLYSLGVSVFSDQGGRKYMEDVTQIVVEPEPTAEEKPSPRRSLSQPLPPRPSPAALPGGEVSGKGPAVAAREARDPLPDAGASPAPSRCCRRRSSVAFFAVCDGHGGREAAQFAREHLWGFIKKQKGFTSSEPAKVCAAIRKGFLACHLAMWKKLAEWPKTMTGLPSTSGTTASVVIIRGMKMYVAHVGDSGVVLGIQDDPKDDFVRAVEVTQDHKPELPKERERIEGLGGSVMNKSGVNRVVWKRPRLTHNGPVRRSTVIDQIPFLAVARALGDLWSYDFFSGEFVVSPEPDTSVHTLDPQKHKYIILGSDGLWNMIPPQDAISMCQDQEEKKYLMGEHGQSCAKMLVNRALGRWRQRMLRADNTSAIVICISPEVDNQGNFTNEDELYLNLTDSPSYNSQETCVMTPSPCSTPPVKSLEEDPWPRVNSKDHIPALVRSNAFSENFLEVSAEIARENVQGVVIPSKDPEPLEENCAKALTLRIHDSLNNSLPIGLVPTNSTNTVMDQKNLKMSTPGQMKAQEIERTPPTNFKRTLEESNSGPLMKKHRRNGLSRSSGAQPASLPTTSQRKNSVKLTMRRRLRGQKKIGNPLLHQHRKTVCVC
Sequence of Voltage-gated inwardly rectifying potassium channel KCNH2 (Homo sapiens) (Q12809 whole entry, looked up): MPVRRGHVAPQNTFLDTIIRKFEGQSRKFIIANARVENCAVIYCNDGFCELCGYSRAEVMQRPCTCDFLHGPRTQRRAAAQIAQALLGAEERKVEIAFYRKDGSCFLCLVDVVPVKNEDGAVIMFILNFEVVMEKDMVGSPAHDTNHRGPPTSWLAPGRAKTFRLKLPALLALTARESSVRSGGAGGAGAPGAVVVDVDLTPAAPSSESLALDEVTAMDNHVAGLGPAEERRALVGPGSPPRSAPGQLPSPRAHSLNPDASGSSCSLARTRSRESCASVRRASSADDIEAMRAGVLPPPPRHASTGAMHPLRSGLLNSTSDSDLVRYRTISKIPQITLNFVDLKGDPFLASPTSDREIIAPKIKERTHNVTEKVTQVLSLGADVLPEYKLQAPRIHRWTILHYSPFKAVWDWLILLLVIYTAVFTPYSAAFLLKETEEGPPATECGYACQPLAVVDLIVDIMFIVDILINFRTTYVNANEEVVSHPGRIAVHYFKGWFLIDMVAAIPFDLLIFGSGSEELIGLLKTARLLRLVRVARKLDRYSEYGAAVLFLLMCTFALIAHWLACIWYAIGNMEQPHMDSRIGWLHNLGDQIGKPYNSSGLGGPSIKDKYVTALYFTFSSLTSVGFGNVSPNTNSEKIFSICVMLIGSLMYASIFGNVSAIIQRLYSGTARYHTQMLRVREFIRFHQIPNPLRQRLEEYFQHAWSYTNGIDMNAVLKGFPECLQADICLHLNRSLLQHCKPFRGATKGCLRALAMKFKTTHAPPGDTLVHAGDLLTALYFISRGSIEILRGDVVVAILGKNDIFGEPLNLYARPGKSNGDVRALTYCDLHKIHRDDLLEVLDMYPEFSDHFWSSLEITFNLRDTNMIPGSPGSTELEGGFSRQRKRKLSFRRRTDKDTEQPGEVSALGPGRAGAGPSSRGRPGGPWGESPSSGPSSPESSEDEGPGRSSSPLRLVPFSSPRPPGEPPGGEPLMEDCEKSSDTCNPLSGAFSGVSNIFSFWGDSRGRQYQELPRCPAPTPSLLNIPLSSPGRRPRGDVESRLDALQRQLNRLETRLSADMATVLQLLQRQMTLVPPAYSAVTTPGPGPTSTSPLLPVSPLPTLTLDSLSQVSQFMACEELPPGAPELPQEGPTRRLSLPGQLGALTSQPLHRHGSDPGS

SMILES | Potency [1] | Potency [2] | Potency [3] | outcome [4] | outcome [5] | outcome [6] | outcome [7] | Potency [8] | Potency [9]
CS(=O)(=O)c1ccc(-c2cn3ccccc3n2)cc1 | inactive | 17.4 µM (active) | 23.7 µM (active) | inactive | inactive | inactive | inactive | – | –
CC[C@H](C)[C@H]1O[C@]2(CC[C@@H]1C)C[C@@H]1C[C@@H](C/C=C(\C)[C@@H](O[C@H]3C[C@H](OC)[C@@H](O[C@H]4C[C@H](OC)[C@@H](O)[C@H](C)O4)[C@H](C)O3)[C@@H](C)/C=C/C=C3\CO[C@@H]4[C@H](O)C(C)=C[C@@H](C(=O)O1)[C@]34O)O2 | – | – | – | – | – | – | – | inactive | inactive
